Results: PubChem BioAssay (NCATS)
Inconclusive results are not listed. Calls of active or inactive are those of the source. Calls come from the whole dose curve; as a rule, active = well fitted curve in the direction sought with a large enough effect; inconclusive = small, poorly fitted or top-dose-only effect, or another doubt; inactive = no such curve, though single readings can be large; an effect the other way counts as inactive or inconclusive.

Legend:
[1] = molecular target: Rap guanine nucleotide exchange factor 3 (Homo sapiens) (UniProt O95398); experiment: Confirmatory qHTS for antagonist of cAMP-regulated guanine nucleotide exchange factor 3 (EPAC1) (AID 1645880);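 note: plate controls were DMSO only for no effect and full effect of the ATA control for full effect; nearly all actives have a fitted effect of over 55% in size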
Rap guanine nucleotide exchange factor 3 (Homo sapiens), sequence (O95398 whole entry, looked up): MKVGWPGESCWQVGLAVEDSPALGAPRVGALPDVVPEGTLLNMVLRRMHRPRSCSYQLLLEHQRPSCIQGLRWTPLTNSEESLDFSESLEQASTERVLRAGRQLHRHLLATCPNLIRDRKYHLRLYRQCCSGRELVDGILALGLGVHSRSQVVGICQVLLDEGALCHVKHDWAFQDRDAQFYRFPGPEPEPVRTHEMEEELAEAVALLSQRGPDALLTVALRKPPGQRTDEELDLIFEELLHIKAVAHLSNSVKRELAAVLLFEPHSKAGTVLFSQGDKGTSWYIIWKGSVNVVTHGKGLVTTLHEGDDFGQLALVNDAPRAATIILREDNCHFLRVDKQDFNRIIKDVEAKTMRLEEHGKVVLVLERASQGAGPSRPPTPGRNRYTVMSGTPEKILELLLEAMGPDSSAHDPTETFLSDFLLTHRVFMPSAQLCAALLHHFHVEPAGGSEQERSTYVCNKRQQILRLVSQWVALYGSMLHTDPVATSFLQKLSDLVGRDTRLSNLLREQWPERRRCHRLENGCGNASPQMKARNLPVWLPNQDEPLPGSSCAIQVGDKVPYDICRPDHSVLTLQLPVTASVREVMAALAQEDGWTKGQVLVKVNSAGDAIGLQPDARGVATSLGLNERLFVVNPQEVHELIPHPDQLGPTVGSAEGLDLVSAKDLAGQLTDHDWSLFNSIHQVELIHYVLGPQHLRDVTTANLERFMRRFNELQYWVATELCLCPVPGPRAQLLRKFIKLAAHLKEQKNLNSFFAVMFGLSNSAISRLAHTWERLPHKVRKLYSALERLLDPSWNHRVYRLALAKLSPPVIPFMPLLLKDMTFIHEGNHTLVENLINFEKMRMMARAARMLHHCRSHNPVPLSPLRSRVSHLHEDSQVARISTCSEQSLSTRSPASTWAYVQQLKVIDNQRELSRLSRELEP
Outline: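 Nucleotide exchange uses 100 nM EPAC1, 250 nM RAP1B-BODIPY-GDP and 50 uM GDP, with compounds in a concentration-titration series. After 5 min at room temperature, fluorescence (480 nm ex/540 nm em) is read every 5 min for 30 min. Data are normalized to control ATA and DMSO.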

[2] = molecular target: Rap guanine nucleotide exchange factor 3 (Homo sapiens) (UniProt O95398); experiment: Confirmatory qHTS for agonist of cAMP-regulated guanine nucleotide exchange factor 3 (EPAC1) (AID 1645881);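 note: EPAC1 catalysed release of BODIPY-GDP from Rap1B seen as fluorescence loss; 100% = effect of cAMP agonist control; nearly all actives have a fitted effect of over 75% in size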
[3] = molecular target: Rap guanine nucleotide exchange factor 4 (Homo sapiens) (UniProt Q8WZA2); experiment: Confirmatory qHTS for agonist of cAMP-regulated guanine nucleotide exchange factor 4 (EPAC2) (AID 1645884);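 note: nucleotide exchange releases bodipy-GDP from Rap1 and this lowers its fluorescence; nearly all actives have a fitted effect of over 65% in size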; note: potency is the fitted concentration of half-maximal effect; for activation: % is set by controls: 0 for no effect and ±100 for the full control effect
Rap guanine nucleotide exchange factor 4 (Homo sapiens), sequence (Q8WZA2 whole entry, looked up): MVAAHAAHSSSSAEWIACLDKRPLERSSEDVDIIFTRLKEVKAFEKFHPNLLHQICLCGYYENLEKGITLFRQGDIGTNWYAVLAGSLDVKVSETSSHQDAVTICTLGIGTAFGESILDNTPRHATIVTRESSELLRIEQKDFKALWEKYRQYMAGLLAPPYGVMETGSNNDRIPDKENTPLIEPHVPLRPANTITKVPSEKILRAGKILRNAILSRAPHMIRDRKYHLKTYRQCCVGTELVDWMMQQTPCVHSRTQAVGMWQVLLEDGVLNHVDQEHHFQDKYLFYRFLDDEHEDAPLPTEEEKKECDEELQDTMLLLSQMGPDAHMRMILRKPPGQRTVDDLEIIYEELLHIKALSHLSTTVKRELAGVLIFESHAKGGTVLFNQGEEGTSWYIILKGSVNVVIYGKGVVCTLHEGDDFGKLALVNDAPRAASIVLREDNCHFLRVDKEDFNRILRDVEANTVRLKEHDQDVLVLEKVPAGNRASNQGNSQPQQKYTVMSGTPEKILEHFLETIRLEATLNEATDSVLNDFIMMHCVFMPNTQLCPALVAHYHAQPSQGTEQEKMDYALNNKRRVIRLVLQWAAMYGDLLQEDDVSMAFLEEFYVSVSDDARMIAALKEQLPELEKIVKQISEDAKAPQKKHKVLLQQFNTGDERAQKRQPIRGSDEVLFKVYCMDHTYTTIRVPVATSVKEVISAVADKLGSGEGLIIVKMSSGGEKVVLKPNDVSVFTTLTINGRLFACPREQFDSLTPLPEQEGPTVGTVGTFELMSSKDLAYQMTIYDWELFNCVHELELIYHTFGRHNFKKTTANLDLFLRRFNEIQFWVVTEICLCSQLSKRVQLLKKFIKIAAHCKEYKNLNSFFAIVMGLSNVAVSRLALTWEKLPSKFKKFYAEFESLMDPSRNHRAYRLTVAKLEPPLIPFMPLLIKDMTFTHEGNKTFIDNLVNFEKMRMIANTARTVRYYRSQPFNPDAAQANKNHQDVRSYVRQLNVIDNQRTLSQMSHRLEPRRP

[4] = molecular target: Rap guanine nucleotide exchange factor 4 (Homo sapiens) (UniProt Q8WZA2); experiment: Confirmatory qHTS for antagonist of cAMP-regulated guanine nucleotide exchange factor 4 (EPAC2) (AID 1645885); note: nearly all actives have a fitted effect of over 25% in size; note: potency is the fitted concentration of half-maximal effect; for activity change, negative = inhibition: % is set by controls: 0 for no effect and ±100 for the full control effect
[5] = molecular target: Rap guanine nucleotide exchange factor 3 (Homo sapiens) (UniProt O95398); experiment: Counterscreen qHTS for agonist of cAMP-regulated guanine nucleotide exchange factor 3 (EPAC1) (AID 1645889); note: nearly all actives have a fitted effect of over 40% in size; note: potency is the fitted concentration of half-maximal effect; for activation: % of control where 0% means no effect
Outline: (§1)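 Measured: fluorescence of BODIPY-GDP bound to Rap1B, which falls as exchange proceeds. Conditions include 50 uM competing GDP, 5 and 30 min reads, and a later cAMP challenge for antagonist detection.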

[6] = molecular target: Rap guanine nucleotide exchange factor 3 (Homo sapiens) (UniProt O95398); experiment: Counterscreen qHTS for antagonist of cAMP-regulated guanine nucleotide exchange factor 3 (EPAC1) (AID 1645888);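 note: fluorescence loss as bound BODIPY-GDP is released from Rap1B; % of control where 0% means no effect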
Outline: as §1

[7] = molecular target: Tumor susceptibility gene 101 protein (Homo sapiens) (UniProt Q99816); experiment: qHTS Assay for Iinhibitors of HIV-1 Budding by Blocking the Interaction of PTAP/TSG101: Hit Validation (AID 651600); note: nearly all actives have a fitted effect of over 70% in size; note: potency is the fitted concentration of half-maximal effect; for activity change, negative = inhibition: % is set by controls: 0 for no effect and ±100 for the full control effect
Tumor susceptibility gene 101 protein (Homo sapiens), sequence (Q99816 whole entry, looked up, the tested form may be a part): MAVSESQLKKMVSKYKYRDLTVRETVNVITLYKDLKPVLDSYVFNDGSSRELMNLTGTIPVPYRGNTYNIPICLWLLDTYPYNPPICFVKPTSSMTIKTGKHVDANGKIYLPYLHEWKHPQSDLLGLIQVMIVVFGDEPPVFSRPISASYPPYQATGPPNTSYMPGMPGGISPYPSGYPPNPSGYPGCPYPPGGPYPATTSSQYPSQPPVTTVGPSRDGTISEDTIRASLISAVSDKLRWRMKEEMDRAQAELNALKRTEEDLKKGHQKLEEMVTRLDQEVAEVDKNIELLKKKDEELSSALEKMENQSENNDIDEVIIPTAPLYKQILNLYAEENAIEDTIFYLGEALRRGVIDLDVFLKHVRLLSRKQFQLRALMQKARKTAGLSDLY
Outline: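 FITC-PTAP peptide (50 nM final) binding to Tsg101 binding domain (10 uM final) was measured by polarization after 20 min at r.t. with compounds, in 10 mM HEPES pH 7.5 buffer with 0.15 M NaCl and 0.01% Tween 20.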

OC1/C(=C/c2ccc(C(F)(F)F)cc2)N2CCC1CC2 (centres undefined)
inactive: Potency [1] | Potency [2] | Potency [3] | Potency [4] | Potency [5]

Nc1c2c(nc3sc4c(c13)CCCC4)CCCC2
inactive: Potency [2] | activation [3] 3.84% [at 17.1 µM, percent relative to cAMP agonist control] | activity change, negative = inhibition [4] -3.15% [at 12.7 µM] | activity change, negative = inhibition [6] 4.03% [at 30.8 µM]

Cc1cc(/C=C2\C(=O)NC(=O)N(Cc3ccccc3Cl)C2=O)c(C)n1-c1ccc(C(=O)O)cc1
inactive: Potency [2] | activation [3] -9.15% [at 17.1 µM, percent relative to cAMP agonist control] | activity change, negative = inhibition [4] -6.02% [at 12.7 µM] | activity change, negative = inhibition [6] 4.25% [at 30.8 µM]

CCCNC1=C(C)C(=O)C2=C(C1=O)C(COC(N)=O)[C@]1(OC)C3NC3CN21 (some centres undefined)
inactive: Potency [2] | Potency [3] | Potency [4]

COP(=O)(/C=C(\Cl)c1ccccc1)/C=C(\Cl)c1ccccc1
inactive: Potency [2] | Potency [3] | Potency [4]

O=C1NC(=O)N(CCc2ccc(F)cc2)C(=O)/C1=C/c1ccco1
inactive: Potency [2] | activation [3] 1.5% [at 17.1 µM, percent relative to cAMP agonist control] | activity change, negative = inhibition [4] -8.03% [at 12.7 µM] | activity change, negative = inhibition [6] -2.28% [at 30.8 µM]

Cn1cc(/C=C2\C(=O)NC(=O)N(c3ccccc3)C2=O)c2ccccc21
inactive: Potency [1] | outcome [6] | Potency [5]
active: Potency [3] 112 µM | Potency [4] 95.3 µM

Nc1ccc2ccc3cccc[n+]3c2c1
active: Potency [7] 4.11 µM | Potency [3] 100 µM
inactive: Potency [1] | Potency [4]

Nc1ccc2nonc2c1[N+](=O)[O-]
inactive: Potency [1] | outcome [6]
active: Potency [7] 14.6 µM | Potency [3] 112 µM | Potency [4] 47.8 µM | Potency [5] 63.1 µM

CCOC(=O)[C@]12Cc3cc(OC)ccc3[C@H]1N(Cc1ccccc1)C(=O)c1ccccc12
inactive: Potency [2] | Potency [3]
active: Potency [4] 19 µM

CCOC(=O)c1c(-c2ccccc2)oc2ccc(OC(=O)N(C)C)cc12
inactive: Potency [2] | Potency [3] | Potency [4] | outcome [6]

CC(=O)C1C2c3ccccc3OC1(C)N=c1s/c(=C/c3cn(C)nc3C)c(=O)n12 (centres undefined)
inactive: Potency [2] | Potency [3] | Potency [4] | outcome [6]

O=C1NC(=O)N(Cc2ccccc2)C(=O)/C1=C\C=C\c1ccco1
inactive: Potency [2] | activation [3] 12.1% [at 17.1 µM, percent relative to cAMP agonist control] | activity change, negative = inhibition [4] 2.97% [at 12.7 µM]

Cc1cccc(-c2nc(CN3C(=O)CN=C(c4ccccc4)c4ccccc43)c(C)o2)c1
inactive: Potency [2] | Potency [3] | activity change, negative = inhibition [4] 48.3% [at 12.7 µM]

COCCNC(=O)Cn1cc(/C=C2\C(=O)NC(=O)N(c3ccccc3F)C2=O)c2ccccc21
inactive: Potency [2] | Potency [3] | Potency [4]

Cc1oc(-c2ccccc2)nc1CN1C(=O)CN=C(c2ccccc2)c2ccccc21
inactive: Potency [2] | activation [3] 7.27% [at 17.1 µM, percent relative to cAMP agonist control]

Cc1ccccc1-c1nc(CN2C(=O)CN=C(c3ccccc3)c3ccccc32)c(C)o1
inactive: Potency [2] | Potency [3]

Nc1cc(Cl)c2nonc2c1[N+](=O)[O-]
inactive: Potency [2] | activation [3] 5.26% [at 17.1 µM, percent relative to cAMP agonist control] | activity change, negative = inhibition [4] 1.82% [at 12.7 µM] | activity change, negative = inhibition [6] -3.15% [at 30.8 µM]

O=[N+]([O-])c1ccc(N2CCCCCC2)c2nonc12
active: Potency [3] 100 µM
inactive: Potency [1] | Potency [4] | outcome [6]

COc1cccc(N2C(=O)NC(=O)/C(=C\c3cn(C)c4ccccc34)C2=O)c1
inactive: Potency [1] | Potency [4] | outcome [6]
active: Potency [3] 100 µM

O=C1NC(=O)N(Cc2ccco2)C(=O)/C1=C\c1cccn1CCOc1ccc(Cl)cc1
inactive: Potency [2] | activation [3] 1.56% [at 17.1 µM, percent relative to cAMP agonist control] | activity change, negative = inhibition [4] -27.2% [at 12.7 µM] | activity change, negative = inhibition [6] -25.1% [at 30.8 µM]

CCCCN1C(=O)/C(=C\c2ccco2)C(=O)N(CCc2ccccc2)C1=O
inactive: Potency [2] | Potency [3] | Potency [4] | outcome [6]

CN1/C(=C\C=C2C(=O)NC(=S)NC2=O)C(C)(C)c2ccccc21
inactive: Potency [7] | Potency [1] | Potency [4] | outcome [6]
active: Potency [3] 100 µM

O=c1[nH]c(=O)n(-c2cccc(F)c2)c(O)c1/C=C1\C=Nc2ccccc21
inactive: Potency [1] | Potency [3] | Potency [4] | outcome [6] | Potency [5]

CCCCN1C(=O)/C(=C/c2ccc(N(C)C)cc2)C(=O)N(Cc2ccco2)C1=O
inactive: Potency [2] | activation [3] 15.2% [at 17.1 µM, percent relative to cAMP agonist control] | activity change, negative = inhibition [4] 35.5% [at 12.7 µM] | activity change, negative = inhibition [6] 25.6% [at 30.8 µM]

COc1cc2c(cc1OC)-c1c(OC)c(OC)cc3c1[C@H](C2)N(C)CC3
inactive: Potency [2] | activation [3] 9.51% [at 17.1 µM, percent relative to cAMP agonist control] | activity change, negative = inhibition [4] -6.31% [at 12.7 µM] | activity change, negative = inhibition [6] 10.1% [at 30.8 µM]

O=c1[nH]c(=S)n(-c2ccc(Cl)cc2)c(O)c1C=Nc1ccc(N2CCOCC2)cc1
inactive: Potency [1] | Potency [3] | Potency [4] | outcome [6] | Potency [5]

Cn1cccc1/C=C1/C(=O)NC(=O)N(Cc2ccc(F)cc2)C1=O
inactive: Potency [2] | Potency [3] | Potency [4] | outcome [6]

CCOC(=O)[C@]12Cc3cc(Cl)ccc3[C@H]1N(Cc1ccccc1)C(=O)c1ccccc12
inactive: Potency [2] | Potency [3] | Potency [4]

CCOC(=O)[C@]12Cc3ccccc3[C@H]1N(C(C)C)C(=O)c1cc(OC)ccc12
inactive: Potency [2] | activation [3] 1.3% [at 17.1 µM, percent relative to cAMP agonist control] | activity change, negative = inhibition [4] -28.9% [at 12.7 µM] | activity change, negative = inhibition [6] -13.8% [at 30.8 µM]

CCOC(=O)c1cc(CC)sc1/N=C/C1C(=O)NC(=S)NC1=O
inactive: Potency [1] | activity change, negative = inhibition [4] -21.4% [at 12.7 µM] | activity change, negative = inhibition [6] -8.68% [at 30.8 µM]
